This passage reports growth inhibition, inhibition and outcome results from PubChem BioAssay.

A number with no mark means an inactive call. For some of these results: Potency and affinity values are given separately. Calls of active or inactive are those of the source. Unless noted, the rule behind the calls is not given here.

Assay [1] can be described thus: antimalarial activity against Dd2 strain (AID 2302;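 active = growth inhibition above 50% at the single 2 µM test dose, taken to imply half-maximal potency below 2 µM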;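 note: 0% = DMSO untreated growth and 100% = chloroquine plus artemisinin killed control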). The following applies: P. falciparum Dd2 in RBCs, LDH growth readout, 72 h; at 2 µM; active compounds read high.
The nature of assay [2]: HepG2 cytotoxicity, primary screen, cytotoxicity control for P. falciparum antimalarial project, cell-based, ATP luminescence (AID 2303;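 active = inhibition above 50%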;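 note: 0% = DMSO wells and 100% = digitonin-killed cells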). The conditions noted are these: HepG2 viability, 24-48 h, at 10 µM, active compounds read high.
The target of assay [3] is L-lactate dehydrogenase (Plasmodium falciparum (isolate CDC / Honduras)) (UniProt Q27743). The assay can be described thus: PfLDH activity inhibition – cell lysate, 3D7 strain, counter-screen for P. falciparum growth inhibition project (AID 2304).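 Note: 0% = vehicle and 100% = reference inhibitor.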 The following applies: P. falciparum 3D7 crude extract, LDH APAD/NBT absorbance; at 2 µM; active compounds read high. A general note: The purpose of a counterscreen is to sort out artefacts and off-target activity.
L-lactate dehydrogenase (Plasmodium falciparum (isolate CDC / Honduras)), sequence (Q27743 whole entry, looked up): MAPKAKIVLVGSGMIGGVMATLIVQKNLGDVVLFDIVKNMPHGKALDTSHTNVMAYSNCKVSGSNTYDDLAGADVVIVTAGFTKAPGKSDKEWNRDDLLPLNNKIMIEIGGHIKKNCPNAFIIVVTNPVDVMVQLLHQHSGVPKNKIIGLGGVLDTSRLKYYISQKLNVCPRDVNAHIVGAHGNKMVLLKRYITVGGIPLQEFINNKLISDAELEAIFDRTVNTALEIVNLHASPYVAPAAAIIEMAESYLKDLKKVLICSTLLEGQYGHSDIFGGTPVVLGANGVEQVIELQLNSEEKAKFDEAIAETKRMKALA

Assay [4] is described as follows: inhibition of 3D7 malaria parasite growth – strain 3D7 (AID 2306).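 Note: 0% = DMSO wells and 100% = chloroquine plus artemisinin control wells.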 The conditions noted are these: P. falciparum 3D7 erythrocytic growth, LDH absorbance, 72 h; at 2 µM; active compounds read high.
For assay [5], the target named is Calcium-dependent protein kinase 1 (Plasmodium falciparum (isolate 3D7)) (UniProt P62344). As to the kind of experiment: PfCDPK1 kinase inhibitors, biochemical, TCAMS library (AID 1159585; cut-off not given, nearly all actives have IC50 up to about 0.98 µM;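 note: inhibitors leave more ATP so luminescence rises with inhibition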). The following applies: recombinant PfCDPK1, Kinase-Glo ATP depletion luminescence. For orientation: Kinase-Glo measures the ATP left after a reaction by luminescence.
Calcium-dependent protein kinase 1 (Plasmodium falciparum (isolate 3D7)), sequence (P62344 whole entry, looked up): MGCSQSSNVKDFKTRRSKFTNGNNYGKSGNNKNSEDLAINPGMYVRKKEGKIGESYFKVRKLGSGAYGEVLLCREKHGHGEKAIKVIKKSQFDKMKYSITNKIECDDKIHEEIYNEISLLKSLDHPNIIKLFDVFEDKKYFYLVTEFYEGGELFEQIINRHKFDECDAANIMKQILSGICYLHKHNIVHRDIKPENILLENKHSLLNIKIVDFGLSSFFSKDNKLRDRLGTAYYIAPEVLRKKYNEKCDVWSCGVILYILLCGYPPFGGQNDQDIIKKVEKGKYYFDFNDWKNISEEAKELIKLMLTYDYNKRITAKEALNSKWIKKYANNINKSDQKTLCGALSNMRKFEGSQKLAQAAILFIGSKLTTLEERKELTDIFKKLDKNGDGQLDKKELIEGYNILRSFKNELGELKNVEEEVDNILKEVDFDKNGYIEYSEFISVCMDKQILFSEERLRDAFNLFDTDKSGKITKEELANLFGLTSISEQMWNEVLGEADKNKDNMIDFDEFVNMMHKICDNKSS
Assay [6] addresses Plasmodium falciparum protein kinase 6 (PK6, PF3D7_1337100) (UniProt Q8IDW1). The assay can be described thus: PfPK6 kinase inhibitors, biochemical, TCAMS library (AID 1159586). The following applies: recombinant PfPK6, Kinase-Glo ATP depletion luminescence.
The target in assay [7] is Protein kinase 7 (PK7), Plasmodium falciparum 3D7 (PF3D7_0213400) (UniProt Q7YTF7). The assay can be described thus: inhibition of Plasmodium PK7 catalytic activity – biochemical, TCAMS antimalarial set, Kinase-Glo luminescence (AID 1159587). The following applies: recombinant PfPK7, Kinase-Glo ATP depletion luminescence.
Protein kinase 7 (PK7), Plasmodium falciparum 3D7 (PF3D7_0213400), sequence (Q7YTF7 1-343): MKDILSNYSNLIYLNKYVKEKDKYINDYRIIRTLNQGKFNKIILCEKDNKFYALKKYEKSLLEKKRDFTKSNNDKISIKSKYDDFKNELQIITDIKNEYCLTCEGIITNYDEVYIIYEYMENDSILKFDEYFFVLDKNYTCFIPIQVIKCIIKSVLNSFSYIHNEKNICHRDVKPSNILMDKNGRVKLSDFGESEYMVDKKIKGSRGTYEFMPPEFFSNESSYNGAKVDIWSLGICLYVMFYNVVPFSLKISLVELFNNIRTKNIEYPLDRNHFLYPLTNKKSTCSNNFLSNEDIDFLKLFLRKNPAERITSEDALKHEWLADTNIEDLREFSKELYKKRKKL
Assay [8] concerns the target Calcium-dependent protein kinase 4 (Plasmodium falciparum (isolate 3D7)) (UniProt Q8IBS5). As to the kind of experiment: PfCDPK4 kinase inhibitors, biochemical, TCAMS library (AID 1159588; cut-off not given, nearly all actives have IC50 up to about 0.91 µM). The conditions noted are these: recombinant PfCDPK4, Kinase-Glo ATP depletion luminescence.

Plasmodium falciparum protein kinase 6 (PK6, PF3D7_1337100), sequence (Q8IDW1 1-305): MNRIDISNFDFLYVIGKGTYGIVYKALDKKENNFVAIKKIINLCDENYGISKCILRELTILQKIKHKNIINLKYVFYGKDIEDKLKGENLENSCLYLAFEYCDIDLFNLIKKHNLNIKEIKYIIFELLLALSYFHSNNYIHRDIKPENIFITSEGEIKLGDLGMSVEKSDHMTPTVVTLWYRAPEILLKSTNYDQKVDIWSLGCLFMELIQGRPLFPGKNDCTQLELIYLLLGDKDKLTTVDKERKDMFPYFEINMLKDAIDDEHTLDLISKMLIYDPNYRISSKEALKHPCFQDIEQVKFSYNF
Calcium-dependent protein kinase 4 (Plasmodium falciparum (isolate 3D7)), sequence (Q8IBS5 whole entry, looked up): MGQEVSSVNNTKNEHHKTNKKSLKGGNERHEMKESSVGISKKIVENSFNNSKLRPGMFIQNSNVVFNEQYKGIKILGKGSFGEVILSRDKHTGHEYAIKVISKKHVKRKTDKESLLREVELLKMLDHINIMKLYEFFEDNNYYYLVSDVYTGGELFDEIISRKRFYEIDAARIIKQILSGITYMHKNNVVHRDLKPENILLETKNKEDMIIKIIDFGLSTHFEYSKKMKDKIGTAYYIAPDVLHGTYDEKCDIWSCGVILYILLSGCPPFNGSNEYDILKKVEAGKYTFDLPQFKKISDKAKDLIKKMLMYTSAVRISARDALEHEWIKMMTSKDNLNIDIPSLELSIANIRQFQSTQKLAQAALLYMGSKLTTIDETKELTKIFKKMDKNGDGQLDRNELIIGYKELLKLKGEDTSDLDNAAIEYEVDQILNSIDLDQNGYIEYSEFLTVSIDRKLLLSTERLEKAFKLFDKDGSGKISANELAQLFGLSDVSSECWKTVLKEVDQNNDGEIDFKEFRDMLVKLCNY

In the case of `O=C(/C=C/c1ccc(Cl)c(Cl)c1)NC1CCN(Cc2ccc(O)cc2)C1` (stereo not given), the growth inhibition in assay [1] was 4%; in assay [4], 97% (active). The inhibition was 15% in assay [2] and -1% in assay [3]. Besides, the result in assay [5], in assay [6], in assay [7] and in assay [8] was inactive.
Regarding `CC(C)CNC(=O)c1ccnc(-c2ccc(CNCCCc3ccccc3)cc2)c1`, the figures for the growth inhibition in assay [1] and in assay [4] were 22% and 99% (active), respectively. The figures for the inhibition in assay [2] and in assay [3] were 12% and -3%, respectively. Also, the result in assay [5], in assay [6], in assay [7] and in assay [8] was inactive.
For the compound `CCCOc1ccc(NC(=O)c2cccs2)cc1Cl`, the results for the growth inhibition in assay [1] and in assay [4] were 86% (active) and 88% (active), respectively. For the same compound, the inhibition was 1% in assay [2] and -4% in assay [3]. Further, the result in assay [5], in assay [6], in assay [7] and in assay [8] was inactive.
For the compound `Cc1ccc(Nc2nc(-c3ccccn3)cs2)nc1`, the growth inhibition in assay [1] is 97% (active); in assay [4], 94% (active). Besides, the figures for the inhibition in assay [2] and in assay [3] were 60% (active) and -8%, respectively. Besides, the result in assay [5], in assay [6], in assay [7] and in assay [8] was inactive.
In the case of `CCN(CC)CCN(Cc1ccc(-c2ccc(C(F)(F)F)cc2)cc1)C(=O)Cn1c(CCc2ccc(F)c(F)c2F)nc(=O)c2cccnc21`, the growth inhibition is 20% in assay [1] and 89% (active) in assay [4]. Also, the inhibition was 29% in assay [2] and -3% in assay [3]. In addition, the outcome in assay [5], in assay [6], in assay [7] and in assay [8] was inactive.
Consider `CNCCNCc1ccc(-c2ccc(-c3nc4ccc(F)cc4[nH]3)cc2)cc1`, for which the growth inhibition in assay [1] is 97% (active); in assay [4], 98% (active). Also, the inhibition in assay [2] is 30%; in assay [3] it was 4%. The outcome in assay [5], in assay [6], in assay [7] and in assay [8] was inactive.
For the compound `Nc1nc(N)c2c(ccc3c2ccn3Cc2cccc3ccccc23)n1`, the growth inhibition in assay [1] is 95% (active); in assay [4], 99% (active). The inhibition in assay [2] is 65% (active); in assay [3], -3%. Also, the outcome in assay [5], in assay [6], in assay [7] and in assay [8] was inactive.
In the case of `CN1CC[C@@H](Oc2cc(CNC(=O)c3ccc(-c4ccc(Cl)cc4)s3)ccc2C(F)(F)F)C1`, the growth inhibition in assay [1] is 64% (active); in assay [4] it was 93% (active). For the same compound, the inhibition in assay [2] is 40%; in assay [3], 2%. Moreover, the outcome in assay [5], in assay [6], in assay [7] and in assay [8] was inactive.
For the compound `O=C(/C=C/c1ccc(Cl)c(Cl)c1)NCCCCCN1CCC(CCNC(=O)/C=C/c2ccccc2F)CC1`, the growth inhibition in assay [1] is 1%; in assay [4], 94% (active). Further, the inhibition in assay [2] was 47%; in assay [3], -2%. Moreover, the result in assay [5], in assay [6], in assay [7] and in assay [8] was inactive.
Turning to `CCN(CC)CCN(Cc1ccc(-c2ccc(C(F)(F)F)cc2)cc1)C(=O)Cn1c(CCC2CCCCC2)nc(=O)c2ccccc21`, the values for the growth inhibition in assay [1] and in assay [4] were 25% and 87% (active), respectively. For the same compound, the inhibition in assay [2] was 32%; in assay [3], 3%. Further, the result in assay [5], in assay [6], in assay [7] and in assay [8] was inactive.
As to `O=C(NCCCCN1CC=C(c2ccc3c(c2OCc2ccccc2)CCCC3)CC1)c1ccc(-c2ccc(C(F)(F)F)cc2)cc1`, the growth inhibition is 82% (active) in assay [1] and 97% (active) in assay [4]. Moreover, the inhibition was 19% in assay [2] and -5% in assay [3]. For the same compound, the outcome in assay [5], in assay [6], in assay [7] and in assay [8] was inactive.
As for `COc1ccc(CN2CCCN(Cc3cccc(C(=O)Nc4ccc(C(C)(C)C)cc4)c3)CC2)cc1`, the growth inhibition in assay [1] was 3%; in assay [4] it was 98% (active). The inhibition in assay [2] is 46%; in assay [3] it was 2%. For the same compound, the outcome in assay [5], in assay [6], in assay [7] and in assay [8] was inactive.
As for `CCOC(=O)c1cc(C(=O)NCCCCN2CCC(c3cn(C)c4ccccc34)CC2)ccc1-c1ccc(C(F)(F)F)cc1`, the growth inhibition in assay [1] is 6%; in assay [4], 91% (active). Further, the inhibition is 25% in assay [2] and -3% in assay [3]. Besides, the result in assay [5], in assay [6], in assay [7] and in assay [8] was inactive.
As for `O=c1cnc2ccc(F)cc2n1CCN1CCC(NCc2cc(-c3ccccc3)cs2)CC1`, the values for the growth inhibition in assay [1] and in assay [4] were 14% and 91% (active), respectively. For the same compound, the results for the inhibition in assay [2] and in assay [3] were -5% and -2%, respectively. Further, the result in assay [5], in assay [6], in assay [7] and in assay [8] was inactive.
For the compound `CN1CCN(Cc2ccc(-c3ccc4ncnc(Nc5ccc(OCc6ccccc6)cc5)c4c3)o2)CC1`, the results for the growth inhibition in assay [1] and in assay [4] were 90% (active) and 97% (active), respectively. In addition, the inhibition is 9% in assay [2] and 2% in assay [3]. Further, the outcome in assay [5], in assay [6], in assay [7] and in assay [8] was inactive.
Take `CCc1ccc(C(=O)Nc2cccc(CN3CCCN(Cc4ccc(O)cc4)CC3)c2)cc1`: the growth inhibition is 74% (active) in assay [1] and 101% (active) in assay [4]. For the same compound, the inhibition in assay [2] is 11%; in assay [3], -1%. Besides, the outcome in assay [5], in assay [6], in assay [7] and in assay [8] was inactive.
As for `COc1cc(NCCCNC(=O)c2cc3c(Cl)cc(Cl)cc3[nH]2)nc2ccccc12`, the growth inhibition in assay [1] and in assay [4] was 100% (active) each time. The inhibition in assay [2] is 96% (active); in assay [3], -1%. In addition, the outcome in assay [5], in assay [6], in assay [7] and in assay [8] was inactive.
As for `CCn1cc(CN2C(=O)C(c3ccccc3)(c3ccccc3)N=C2N)cn1`, the growth inhibition was 60% (active) in assay [1] and 95% (active) in assay [4]. For the same compound, the values for the inhibition in assay [2] and in assay [3] were 7% and -2%, respectively. For the same compound, the result in assay [5], in assay [6], in assay [7] and in assay [8] was inactive.
Take `CCCCCCCCCN1CC[C@@H](CCCc2ccnc3ccc(O)cc23)[C@@H](CC)C1`: the growth inhibition in assay [1] was 59% (active); in assay [4] it was 83% (active). Further, the inhibition is 58% (active) in assay [2] and -3% in assay [3]. Also, the result in assay [5], in assay [6], in assay [7] and in assay [8] was inactive.
Turning to `CCCCC(NCC)c1ccc(OCCOc2ccc(C(CCCC)NCC)cc2)cc1` (stereo not given), the figures for the growth inhibition in assay [1] and in assay [4] were 99% (active) and 101% (active), respectively. Besides, the inhibition in assay [2] was 100% (active); in assay [3] it was 3%. The outcome in assay [5], in assay [6], in assay [7] and in assay [8] was inactive.

The term inhibition denotes the relative decrease from the control value, in per cent.
